About 79,000 compounds went through this panel and 15% of them were active in at least one assay; those are over-represented in the sample as a whole. Activity calls are given as the source filed them. Rule as the data show it: active = growth inhibition above about 70%; inactive = the rest.
Assays:
[1] = NCI Yeast Anticancer Drug Screen. Data for the rad52 strain (AID 147);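 also: 0% = growth of vehicle-treated control cultures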; settings: S. cerevisiae rad52 mutant growth inhibition, active compounds read high
Summary of the method: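 Here a repair-compromised yeast strain receives each compound; its growth is then quantified and normalised to vehicle-only controls.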

[2] = NCI Yeast Anticancer Drug Screen. Data for the wt1 strain (AID 149);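 also: 0% = growth of vehicle-treated wt1 cultures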; settings: S. cerevisiae wt1 strain (SPY 50644) growth inhibition, active compounds read high
Summary of the method: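 The wt1 strain was treated with compounds, and growth was compared with vehicle-treated cultures to give inhibition.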

[3] = NCI Yeast Anticancer Drug Screen. Data for the rad50EPP+ strain (AID 151);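 also: 0% = growth of vehicle-treated control cultures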; settings: S. cerevisiae rad50 mutant strain, active compounds read high
Summary of the method: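 Read-out is yeast growth inhibition relative to vehicle; cells used were the rad50EPP+ strain.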

[4] = NCI Yeast Anticancer Drug Screen. Data for the mgt1 strain (AID 153); settings: S. cerevisiae mgt1 mutant growth inhibition, active compounds read high
Summary of the method: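 Measured: inhibition of mgt1 yeast growth by compound, normalized to vehicle-treated cultures.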

[5] = NCI Yeast Anticancer Drug Screen. Data for the rad50 strain (AID 155);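 also: 0% = growth of vehicle-only cultures of the same strain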; settings: S. cerevisiae rad50 strain growth inhibition, active compounds read high
Summary of the method: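 Cells are treated with compound, grown, and their growth is then scored against vehicle-only cultures of the same repair-deficient yeast strain.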

[6] = NCI Yeast Anticancer Drug Screen. Data for the mec2-1 strain (AID 157); settings: S. cerevisiae mec2-1 strain, active compounds read high
Summary of the method: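 Using mec2-1 yeast: add compound, measure growth, express inhibition versus vehicle-treated cultures.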

[7] = NCI Yeast Anticancer Drug Screen. Data for the rad14 strain (AID 159);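 also: 0% = growth of vehicle-treated control cultures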; settings: S. cerevisiae rad14 strain growth inhibition, active compounds read high
Summary of the method: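 Readout: yeast growth inhibition, referenced to vehicle-only cultures. Strain bears a defined alteration in DNA damage repair.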

[8] = NCI Yeast Anticancer Drug Screen. Data for the sgs1 mgt1 strain (AID 161);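 also: 0% = growth of cultures given vehicle only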; settings: S. cerevisiae sgs1 mgt1 strain, active compounds read high
Summary of the method: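 Yeast cells carrying a defined DNA-repair defect were exposed to test compounds. Growth inhibition was measured relative to vehicle-treated controls.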

[9] = NCI Yeast Anticancer Drug Screen. Data for the CLN2oe strain (AID 163);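 also: 0% = growth of vehicle-only control cultures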; settings: S. cerevisiae CLN2oe strain, active compounds read high
Summary of the method: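 Whole-cell yeast growth assay. A strain engineered for altered cell-cycle control received compound, and inhibition relative to vehicle-treated cultures was recorded.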

[10] = NCI Yeast Anticancer Drug Screen. Data for the cln2 rad14 strain (AID 165);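 also: 0% = growth equal to vehicle treated cultures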; settings: S. cerevisiae cln2 rad14 strain, active compounds read high
Summary of the method: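 Yeast strain cln2 rad14, bearing defects in cell cycle control and DNA repair, serves as the test system; values reflect growth inhibition compared with vehicle.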

[11] = NCI Yeast Anticancer Drug Screen. Data for the bub3 strain (AID 167); settings: S. cerevisiae bub3 mutant strain, active compounds read high
Summary of the method: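 Part of a panel of yeast mutants defective in DNA damage repair or cell cycle regulation. Each strain is grown with compound, and inhibition is calculated relative to solvent-treated cultures.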

[12] = NCI Yeast Anticancer Drug Screen. Data for the wt2 strain (AID 169);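 also: 0% = growth of vehicle-treated yeast cultures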; settings: S. cerevisiae wt2 strain growth inhibition, active compounds read high
Summary of the method: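 Treated yeast vs. vehicle-treated yeast: growth inhibition determined.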

[13] = NCI Yeast Anticancer Drug Screen. Data for the mlh1 strain (AID 171);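 also: 0% = growth of vehicle-treated control cultures of the same strain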; settings: S. cerevisiae mlh1 strain growth inhibition, active compounds read high
Summary of the method: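 A yeast strain with a defined genetic lesion serves as the test organism. Cultures receive compound or vehicle, and growth is measured.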

[14] = NCI Yeast Anticancer Drug Screen. Data for the sgs1 strain (AID 173);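 also: 0% = growth of vehicle-only control cultures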; settings: S. cerevisiae sgs1 mutant, active compounds read high
Summary of the method: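 A genetically defined yeast mutant is incubated with the test compound, and its growth is compared to that of the same strain given vehicle.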

[15] = NCI Yeast Anticancer Drug Screen. Data for the mlh1 rad18 strain (AID 175); settings: S. cerevisiae mlh1 rad18 strain growth inhibition, active compounds read high
Summary of the method: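 Steps: expose repair-defective yeast to compound; measure growth; express inhibition against vehicle-treated controls.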

[16] = NCI Yeast Anticancer Drug Screen. Data for the rad18 strain (AID 177); settings: S. cerevisiae rad18 mutant growth inhibition, active compounds read high
Summary of the method: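 Measured value is growth inhibition of a yeast strain bearing a DNA repair alteration, referenced to vehicle-treated cells.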

[17] = at 5.0 µM (retest, dose inferred, filed as 0.5)
[18] = at 50.0 µM (retest, dose inferred, filed as 5.0)

Measured: growth inhibition

CC1(Cl)CC(C)(/C=C/Cl)C(Cl)CC1Cl (stereo not drawn)
active: [15]; at 50.0 µM 79.4%
inactive: [1]; at 1.2 µM 6% | [1]; at 3.7 µM 8% | [1]; at 11.0 µM 13% | [1]; at 33.0 µM 22% | [1]; at 100.0 µM 43% | [2]; at 1.2 µM 3% | [2]; at 3.7 µM 3% | [2]; at 11.0 µM 3% | [2]; at 33.0 µM 10% | [2]; at 100.0 µM 35% | [3]; at 1.2 µM 2% | [3]; at 3.7 µM 0% | [3]; at 11.0 µM 6% | [3]; at 33.0 µM 15% | [3]; at 100.0 µM 24% | [4]; at 1.2 µM 2% | [4]; at 3.7 µM 1% | [4]; at 11.0 µM 3% | [4]; at 33.0 µM 5% | [4]; at 100.0 µM 43% | [5]; at 1.2 µM -1% | [5]; at 3.7 µM -8% | [5]; [17] 12% | [5]; at 11.0 µM -3% | [5]; at 33.0 µM 28% | [5]; [18] -8% | [5]; at 50.0 µM 58.6% | [5]; at 100.0 µM 48% | [6]; at 1.2 µM 5% | [6]; at 3.7 µM 3% | [6]; [17] 9% | [6]; at 11.0 µM 6% | [6]; at 33.0 µM 20% | [6]; [18] 7% | [6]; at 50.0 µM 19.1% | [6]; at 100.0 µM 46% | [7]; at 1.2 µM 4% | [7]; at 3.7 µM 1% | [7]; at 11.0 µM 5% | [7]; at 33.0 µM 16% | [7]; at 100.0 µM 48% | [8]; [17] 1% | [8]; [18] -17% | [8]; at 50.0 µM 51% | [9]; at 1.2 µM 3% | [9]; at 3.7 µM 5% | [9]; at 11.0 µM 8% | [9]; at 33.0 µM 23% | [9]; at 100.0 µM 49% | [10]; [17] 40% | [10]; [18] -20% | [10]; at 50.0 µM 45% | [11]; at 1.2 µM 2% | [11]; at 3.7 µM 0% | [11]; [17] -3% | [11]; at 11.0 µM 2% | [11]; at 33.0 µM 12% | [11]; [18] -8% | [11]; at 50.0 µM 15.4% | [11]; at 100.0 µM 31% | [12]; at 1.2 µM 0% | [12]; at 3.7 µM 1% | [12]; at 11.0 µM 3% | [12]; at 33.0 µM 16% | [12]; at 100.0 µM 50% | [13]; at 1.2 µM 2% | [13]; at 3.7 µM 1% | [13]; at 11.0 µM 4% | [13]; at 33.0 µM 14% | [13]; at 100.0 µM 41% | [14]; at 1.2 µM 4% | [14]; at 3.7 µM 2% | [14]; at 11.0 µM 2% | [14]; at 33.0 µM 28% | [14]; at 100.0 µM 64% | [15]; [17] 8% | [15]; [18] -23% | [16]; at 1.2 µM 5% | [16]; at 3.7 µM 5% | [16]; at 11.0 µM 12% | [16]; at 33.0 µM 30% | [16]; at 100.0 µM 48%

Reference: PubChem BioAssay (NCI)
